Source: PubChem
PMP22 txn – PMP22 gene transcription modulation. S16 Pmp22-F2sN Schwann cells, FLuc/NLuc coincidence luminescence, 24 h. AID 1508649. hit rate 2% among 43,000. Potency, µM (top dose mostly 57.5 µM), for inactives: at the highest dose activity change, negative = inhibition, most hits filed as inhibitors; active = clear falling dose curves in both reporters; inconclusive = both reporters move, but less clearly or upward; inactive = either reporter flat; the % is the NLuc reporter signal
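S16 Schwann cells carrying FLuc/NLuc coincidence reporter in the Pmp22 3' UTR treated with compound 24 h at 37C; FLuc then NLuc luminescence read sequentially by dual-luciferase reagents.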
p53null 39C tox – kills p53 null cells at the nonpermissive temperature; H1299 p53-null (neo) cells, 39C, ATPlite viability, 24 h; Potency, µM (doses to about 46.1 µM), for the others: at the highest dose activity, negative = cell killing, usual class: cytotoxic; hit rate 0.97% among 55,000; AID 904;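 note: 0% = DMSO only and -100% = full killing by 100 µM tamoxifen; nearly all actives have a fitted effect of over 50% in size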
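Luminescent ATP signal reported cell survival after H1299 lines (neo, p53 null; or p53 A138V) received up to 46 uM compound and 24 hr incubation at 39C.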
mTORC1 inh – reduces mTORC1 signaling in Tsc2 and p53 null MEF cells; AID 493208; Tsc2-/- p53-/- MEF, phospho-rpS6 immunofluorescence/PI, 24 h; Potency, µM (doses to about 38.3 µM), for inactives: top-dose activity change, negative = inhibition, most hits filed as inhibitors; hit rate 0.78% among 44,000;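 note: plate controls were DMSO for no effect and rapamycin for full effect; nearly all actives have a fitted effect of over 50% in size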
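Immunofluorescence of rpS6 phosphorylation in Tsc2-/-, p53-/- MEFs after 24 h compound exposure, normalized to propidium iodide signal. Activity is expressed as % positive cells, thresholded with 7.5 nM rapamycin.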
p53null 32C tox – p53 null cell cytotoxicity, permissive temperature | H1299-neo p53 null cells, ATP luminescence, 24 h, 32C | Potency, µM (titrated, usually from 46.1 µM), without a hit: at the highest dose activity change, negative = cytotoxicity, usual class: cytotoxic | hit rate 0.62% among 55,000;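 note: 0% = DMSO only and -100% = full killing by 100 µM tamoxifen; nearly all actives have a fitted effect of over 55% in size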
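H1299-neo (p53-null) cells, 600/well, were pre-incubated overnight at 37C, then exposed to compounds at up to 46 uM for 24 hr at 32C. Viability was measured as ATP content by luminescence, and AC50 values came from Hill fits.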
S16 viability – cytotoxicity in S16 Pmp22-F2sN Schwann cells. Potency, µM (doses to about 57.5 µM), for the others: at the highest dose activity change, negative = cytotoxicity, usual class: cytotoxic. hit rate 0.48% among 43,000. S16 Pmp22-F2sN Schwann cells (luciferase reporters placed in the Pmp22 gene) viability, CellTiter-Glo, 24 h; note: nearly all actives have a fitted effect of over 65% in size
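CellTiter-Glo counter-screen, qHTS, 1536-well. Cells: S16(c9) Pmp22-F2sN, 500-1,000/well in DMEM + 10% FBS. Cpd 23 nL pin transfer, 24 h, 37C/5% CO2. Read: luminescence, CCD imager.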
SKOV3 invasion – blocks SKOV3ip1 adhesion and invasion in omental model. AID 1963576. Potency, µM (highest dose often 45.8 µM), inactives show at the highest dose activity change, negative = inhibition, usual class: inhibitors. hit rate 0.1% among 46,000. SKOV3ip1-GFP adhesion/invasion on 3D omental model, fluorescence;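 note: plate controls were DMSO wells for no effect and tomatine positive control wells for full effect; nearly all actives have a fitted effect of over 65% in size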
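qHTS, 4-pt dose (0.36-46 umol/L); SKOV3ip1-GFP, 1,200 cells/well, no FBS; primary omental fibroblast/mesothelial co-culture 48 h pre-grown; 2 h RT + 16 h 37 C; PBS wash, 4% PFA; GFP count 488/509 nm.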
Starred values were filed as active, the others as inactive. Most compounds without a hit are left out; they make up all but 3.1% or so of the library. Unless noted, calls come from the whole dose curve; as a rule, active = well fitted curve in the direction sought with a large enough effect; inconclusive = small, poorly fitted or top-dose-only effect, or another doubt; inactive = no such curve, though single readings can be large; an effect the other way counts as inactive or inconclusive. Unless noted, % is set by controls: 0 for no effect and ±100 for the full control effect; potency is the fitted concentration of half-maximal effect.

Screening Nc1ccc(C(=O)Nc2cccc(-c3nc(N4CCOCC4)c4oc5ncccc5c4n3)c2)cn1 returned SKOV3 invasion 3%.
Screening CN(C)CC[C@H](CSc1ccccc1)Nc1ccc(S(=O)(=O)NC(=O)c2ccc(N3CCN(Cc4ccccc4-c4ccc(Cl)cc4)CC3)cc2)cc1[N+](=O)[O-] returned SKOV3 invasion 15%.
COC(=O)c1c(SCC(=O)Nc2ccccc2OC)[nH]c2ccccc2c1=O was read as PMP22 txn inconclusive, p53null 39C tox 7.9µM*, mTORC1 inh 6%, p53null 32C tox inconclusive, S16 viability inconclusive and SKOV3 invasion -7%.
`CN(Cc1ccccc1)C(=O)c1cc2c(s1)-c1ccc(Cl)cc1SC2` gave PMP22 txn -1%, p53null 39C tox 2µM*, mTORC1 inh -2%, p53null 32C tox -7%, S16 viability inconclusive and SKOV3 invasion 0%.
`CCN1CCN(c2cc(C)c3cc(NC(=O)c4cc(OC)c(OC)c(OC)c4)ccc3n2)CC1` gave PMP22 txn -2%, p53null 39C tox 15%, mTORC1 inh inconclusive, p53null 32C tox -8%, S16 viability -19% and SKOV3 invasion -2%.
Screening COc1ccc(CCNC(=O)CCCn2c(=O)c3ccccc3n(CC(=O)Nc3cc(Cl)ccc3C)c2=O)cc1OC returned PMP22 txn inconclusive, p53null 39C tox 13µM*, mTORC1 inh inconclusive, p53null 32C tox inconclusive, S16 viability 20% and SKOV3 invasion inactive.
COc1cccc(/C=C(\C#N)c2nc3ccc(C)cc3[nH]2)c1 was read as PMP22 txn inconclusive, p53null 39C tox inconclusive, mTORC1 inh inconclusive, p53null 32C tox inconclusive, S16 viability inconclusive and SKOV3 invasion -15%.
`CC1CCN(c2ccc(-c3cccc(NS(=O)(=O)c4cccs4)c3)nn2)CC1` gave p53null 39C tox 10µM*, mTORC1 inh -2%, p53null 32C tox 7.9µM* and SKOV3 invasion inactive.
Cc1cc(C)cc(NC(=O)c2ccc3c(c2)nnn3C2CCCC2)c1 was read as PMP22 txn inconclusive, p53null 39C tox -14%, mTORC1 inh -23%, p53null 32C tox -9%, S16 viability 11µM* and SKOV3 invasion 4%.
CN1CCN(C2(CNC(=O)c3ccc(C(C)(C)C)cc3)CCCCC2)CC1 was read as PMP22 txn inconclusive, p53null 39C tox -17%, mTORC1 inh 16µM*, p53null 32C tox -2%, S16 viability inconclusive and SKOV3 invasion inactive.
`COc1ccc(NC(=O)Cn2nnc(C(=O)NCc3cccs3)c2N)cc1` gave PMP22 txn -4%, p53null 39C tox 32%, mTORC1 inh -5%, p53null 32C tox 4%, S16 viability 4% and SKOV3 invasion -3%.
For CCN(c1ccccc1)S(=O)(=O)c1nnc(NC(=O)c2ccco2)s1 the results were PMP22 txn 24%, p53null 39C tox 1µM*, mTORC1 inh 6%, p53null 32C tox inconclusive, S16 viability 1% and SKOV3 invasion 0%.
C=CC[C@@H]1C=C(C)C[C@H](C)C[C@H](OC)[C@H]2O[C@@](O)(C(=O)C(=O)N3CCCC[C@H]3C(=O)O[C@H](C(C)=C[C@@H]3CC[C@H](O)[C@H](OC)C3)[C@@H](C)[C@@H](O)CC1=O)[C@@H](C)C[C@@H]2OC was read as SKOV3 invasion 0%.
CCc1ccccc1NC(=O)Cn1c(=O)c2cccn2c2ccc(F)cc21 was read as PMP22 txn -4%, p53null 39C tox -5%, mTORC1 inh -8%, p53null 32C tox 5%, S16 viability 6% and SKOV3 invasion inactive.
For Cc1cccc(N/C=C/C(=O)c2cccs2)c1C the results were p53null 32C tox 14µM*.
